Source: the supplement of paper PMC10849652
Of roughly 7,900 targets only a part is listed; those with a hit were picked by preference. About 0.6% of all pairs of compound and target were hits. A number with no mark means an inactive call.

Target: AAK1 (UniProt Q2M2I8)
Assay: log2 fold change, soluble protein after heating vs DMSO (PISA); higher = thermal stabilisation; K562 cells, 10 uM, 30 min; active = over 0.2 and 3.5 SD of the protein, either way, in both replicates (recomputed)
Summary of the method: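 K562 cells (2×10^6 cells/mL) were treated with 10 μM compound for 30 min, and aliquots were heated for 3 min over 48°C-58°C. Pooled aliquots were extracted in PBS with 0.5% NP-40 at 4°C, and the supernatant after 21,000xg for 90 min was measured by TMTpro 16plex LC-MS/MS with channel sums equalised. Reported thermal stability, relative to control samples and from duplicates, is a log2 fold change.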

Chain of AAK1 (Q2M2I8 whole entry, looked up): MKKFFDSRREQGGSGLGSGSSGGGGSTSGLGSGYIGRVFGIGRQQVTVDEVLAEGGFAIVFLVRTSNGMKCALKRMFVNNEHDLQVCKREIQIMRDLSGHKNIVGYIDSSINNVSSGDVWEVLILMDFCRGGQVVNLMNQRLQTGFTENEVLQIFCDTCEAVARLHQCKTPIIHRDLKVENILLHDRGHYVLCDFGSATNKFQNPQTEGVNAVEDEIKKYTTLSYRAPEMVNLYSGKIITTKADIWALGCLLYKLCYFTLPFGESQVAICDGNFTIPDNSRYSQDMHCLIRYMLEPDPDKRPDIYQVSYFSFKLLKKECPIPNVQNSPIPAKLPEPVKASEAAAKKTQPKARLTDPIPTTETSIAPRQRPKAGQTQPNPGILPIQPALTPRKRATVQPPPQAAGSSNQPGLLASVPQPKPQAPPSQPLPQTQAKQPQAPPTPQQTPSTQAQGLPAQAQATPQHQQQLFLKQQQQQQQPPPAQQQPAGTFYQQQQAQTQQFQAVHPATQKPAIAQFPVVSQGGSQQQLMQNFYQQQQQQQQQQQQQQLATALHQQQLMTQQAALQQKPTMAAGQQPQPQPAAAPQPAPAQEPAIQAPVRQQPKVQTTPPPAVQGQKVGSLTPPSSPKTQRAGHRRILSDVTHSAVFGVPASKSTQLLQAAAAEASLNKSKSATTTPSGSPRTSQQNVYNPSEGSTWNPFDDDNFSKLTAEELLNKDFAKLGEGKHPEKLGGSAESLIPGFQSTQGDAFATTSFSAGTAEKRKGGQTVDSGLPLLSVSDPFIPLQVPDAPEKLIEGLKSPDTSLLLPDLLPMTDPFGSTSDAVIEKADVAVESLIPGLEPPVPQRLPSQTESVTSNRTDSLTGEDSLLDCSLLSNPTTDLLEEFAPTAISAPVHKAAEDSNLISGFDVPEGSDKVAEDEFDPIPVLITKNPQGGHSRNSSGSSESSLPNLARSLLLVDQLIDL

Compound	log2 fold change
CCN(CC)Cc1ccc2cc(COC(=O)Nc3ccc(C(=O)NO)cc3)ccc2c1 [givinostat]	0.042
NCC(=O)Nc1ccc(-n2nc(C(F)(F)F)cc2-c2ccc3c(ccc4ccccc43)c2)cc1	0.045
CO[C@H]1C[C@@H]2CC[C@@H](C)[C@@](O)(O2)C(=O)C(=O)N2CCCC[C@H]2C(=O)O[C@H]([C@H](C)C[C@@H]2CC[C@H](n3cnnn3)[C@H](OC)C2)CC(=O)[C@H](C)/C=C(\C)[C@@H](O)[C@@H](OC)C(=O)[C@H](C)C[C@H](C)/C=C/C=C/C=C/1C [zotarolimus]	-0.004
CC[C@@H]1C(=O)N(C)c2cnc(Nc3ccc(C(=O)N[C@H]4CC[C@H](N5CCN(CC6CC6)CC5)CC4)cc3OC)nc2N1C(C)C [volasertib]	0.121
Cc1ccc(C(=O)N(CCCN)[C@@H](c2nc3cc(Cl)ccc3c(=O)n2Cc2ccccc2)C(C)C)cc1 [ispinesib]	0.091
CN1CC[C@H](c2c(O)cc(O)c3c(=O)cc(-c4ccccc4Cl)oc23)[C@H](O)C1 [alvocidib]	0.025
C[C@@H](N)c1ccc(C(=O)Nc2ccnc3[nH]ccc23)cc1	0.412 (active)
Fc1ccc(Cl)cc1-c1nc(Nc2ccncc2)c2nccnc2n1	0.019
CS(=O)(=O)CCNCc1ccc(-c2ccc3ncnc(Nc4ccc(OCc5cccc(F)c5)c(Cl)c4)c3c2)o1 [lapatinib]	0.038
Cc1nc(Nc2n[nH]c3c2CN(C(=O)N[C@H](CN(C)C)c2ccccc2)C3(C)C)c2sccc2n1	0.158
Cn1cncc1[C@@](N)(c1ccc(Cl)cc1)c1ccc2c(c1)c(-c1cccc(Cl)c1)cc(=O)n2C [tipifarnib]	-0.057
CCCS(=O)(=O)Nc1ccc(F)c(C(=O)c2c[nH]c3ncc(Cl)cc23)c1F	-0.028
COc1cc2ncnc(Nc3ccc(F)c(Cl)c3)c2cc1OCCCN1CCOCC1 [gefitinib]	-0.097
Cc1ccc(-n2nc(C(C)(C)C)cc2NC(=O)Nc2ccc(OCCN3CCOCC3)c3ccccc23)cc1 [doramapimod]	-0.095
O=C(O)c1ccc2c(c1)nc(Nc1cccc(Cl)c1)c1ccncc12 [silmitasertib]	0.153
CC(C)c1cnn2c(NCc3ccccc3)cc(NCCCCCCN)nc12	-0.043

Compound	log2 fold change
O=C1NC(=NCc2cccs2)S/C1=C\c1ccc2ncccc2c1	0.339
CN1CCN(c2nc(C3=C(c4c[nH]c5ccccc45)C(=O)NC3=O)c3ccccc3n2)CC1 [sotrastaurin]	-0.196
O=C(Nc1nc2ccccc2n1CCN1CCOCC1)c1cccc([N+](=O)[O-])c1 [IRAK-1-4 Inhibitor I]	-0.085
CN1CCC(CNc2ccc3ncc(-c4cccc(OC(F)(F)F)c4)n3n2)CC1	0.27
C[C@H](Nc1ncnc2nc[nH]c12)c1cc2cccc(Cl)c2c(=O)n1-c1ccccc1 [duvelisib]	0.186
Cc1ccc(Sc2cncc3sc(C(N)=O)cc23)cc1	0.032
Cc1cccc(-c2[nH]c(C(C)(C)C)nc2-c2ccc3nccnc3c2)n1	0.015
COc1cccc2cc(-c3nc([C@H]4CC[C@H](C(=O)O)CC4)n4ncnc(N)c34)[nH]c12	0.022
COc1cc2nc(-c3cc(F)ccc3O)nc(N[C@@H]3CNC[C@H]3C(C)(C)O)c2cc1OC	0.024
CCCCN(Cc1ccc(C(=O)NO)cc1)C(=O)Nc1ccccc1 [Nexturastat A]	-0.021
CC(C)C[C@@H](C=O)NC(=O)[C@H](CC(C)C)NC(=O)[C@H](CC(C)C)NC(=O)OCc1ccccc1	-0.061
CN(CCOc1ccc(C[C@@H]2SC(=O)NC2=O)cc1)c1ccccn1 (racemic) [rosiglitazone]	0.04
O=C1NC(=O)/C(=C\c2ccc3nccnc3c2)S1	0.033
CCn1c(C(=O)N(C2CC2)C2CC2)cc2c3c(ncn3C)c(Nc3cc(C)n(C)n3)nc21	0.019
Cc1cccc(CC(=O)N2CCc3c2ccc(-c2cn(C)c4ncnc(N)c24)c3F)n1	-0.048
